SMARCA2 act: SMARCA2 (BRM) function activators, primary screen, cell-based, luminescence, high throughput; MG213 cells, MMTV-luciferase reporter, dexamethasone, overnight; activation, % at 9.1 µM; 370,000 compounds, 1% hits; AID 652017, 2013; in the data active = activation above about 7.8%;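 also: 0% = vehicle wells and 100% = reference activator wells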
Gli-Sufu antag: Gli-Sufu pathway antagonists, primary screen, luciferase luminescence, Sufu-KO-LIGHT cells, uHTS. inhibition, % at 5 µM. 340,000 compounds, 0.74% hits. Sufu-KO-LIGHT fibroblasts, Gli luciferase reporter luminescence;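 active = inhibition above about 55%, limit read from the data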;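 also: 0% = DMSO-treated cells and 100% = wells with medium but no cells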
697 NFkB inh: inhibitors of PMA/ionomycin-induced NF-kB reporter, 697 cells, primary screen, B-cell NF-kB inhibitor project, cell-based, luminescence, uHTS | inhibition, % at 4 µM | 697 B-cell NF-kB luciferase reporter, 16 h | 330,000 compounds, 0.33% hits; in the data active = inhibition above about 35%
esBAF inh: Bmi1 luciferase reporter increase in mESCs, primary screen, esBAF inhibitor project, mouse ES cells, Bmi1 luciferase knock-in, single point; 24 h; 100% = twice the neutral-well signal; reporter increase, % at 12.5 µM; 350,000 compounds, 2% hits; AID 602393, 2012; in the data active = activation above about 40%; inconclusive = no clear call, values can overlap the other calls;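 also: 0% = median of the plate's neutral control wells and 100% = double that signal; a rise in the Bmi1 reporter signal indicates esBAF inhibition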
Jurkat NFkB inh: inhibitors of induced NF-kB luciferase reporter, primary screen, TCR NF-kB activation inhibitor project, cell-based, luminescence, uHTS; Jurkat, PMA/ionomycin-induced NF-kB luciferase reporter; inhibition, % at 4 µM; 330,000 compounds, 0.53% hits; in the data active = inhibition above about 50%
The depositor's hits bear a star; ? = inconclusive; · = not tested or not shown. Compounds with a hit are over-represented: about 3.3% of the library has one in this group of screens.

SMILES | SMARCA2 act | Gli-Sufu antag | 697 NFkB inh | esBAF inh | Jurkat NFkB inh
CC(C)(C)c1ccc(S(=O)(=O)CCc2ccccn2)cc1 | 6.0 | 11.6 | -32.3 | 70.5* | -9.7
COc1ccc(/C=N/NC(=S)Nc2ccccc2[N+](=O)[O-])cc1O | -2.8 | 23.9 | · | · | ·
COc1cccc(NC(=O)N(C)C[C@H]2Oc3cc(C#CC4(O)CCCC4)ccc3S(=O)(=O)N([C@@H](C)CO)C[C@H]2C)c1 | · | · | · | 9.2 | ·
Cc1ccc(CNc2ccc3c(c2)ncn3C)cc1 | 2.8 | -65.5 | -30.6 | 69.9* | -29.2
C[C@H](CO)N1C[C@H](C)[C@@H](CN(C)CC2CCCCC2)Oc2ccc(NC(=O)C3CC3)cc2CC1=O | · | · | · | 2.0 | ·
O=C(Nc1ccccc1)N1CC=C(c2ccc(F)cc2)CC1 | 7.7 | -65.0 | -77.5 | 60.8* | -64.4
COC(=O)c1ccc(COc2ccc3c(C)c(C)c(=O)oc3c2C)o1 | · | -29.9 | · | 23.1* | ·
COc1ccc2c(c1)oc(=O)c1ccccc12 | 2.8 | -14.3 | -6.8 | 41.3* | 5.3
Cc1ccc(-c2nc(C#N)c(N3CCCCC3)o2)cc1 | -5.1 | -6.4 | -30.5 | 3.3 | -18.8
O=C(Nc1nnc(Cc2ccc(F)cc2)s1)Nc1ccccc1F | -0.5 | 0.9 | -5.9 | 8.1 | -21.9
CCOC(=O)N1CCC(NC(=O)CSCc2nc(-c3ccc(OC)cc3)oc2C)CC1 | -1.9 | 20.5 | 9.8 | · | 9.3
CC(C)NC(=S)N/N=C/c1sc(N2CCCCC2)nc1-c1cccs1 | -0.6 | -11.1 | -16.6 | 66.9* | -12.1
Cc1ccc2c(c1)c1c3n2CCN(C(=O)CCl)C3CCC1 (stereo not given) | -5.1 | 9.1 | 10.6 | 3.8 | -1.6
CO[C@H]1CN(C)C(=O)c2ccc(NC(=O)NC(C)C)cc2OC[C@H](C)N(C(=O)C2CCC2)C[C@H]1C | · | · | · | 0.5 | ·
O=C(Nc1cccc(O)c1)c1cc(-c2ccco2)on1 | 5.6 | -7.2 | 18.1 | 73.4* | -99.7
Cc1cc(Cl)c2oc(C(=O)N(C)C3CCOC3)c(C)c2c1 (stereo not given) | 2.0 | -54.2 | -44.6 | 41.9* | -40.0
Cc1ccc(NCc2nc3ccccc3n2C)cc1C | 6.1 | -125.8 | -119.2 | 51.3* | -94.8
Cc1noc(C)c1NC(=O)N(C)C[C@@H]1OCCCC[C@@H](C)Oc2ccc(N(C)C)cc2C(=O)N([C@H](C)CO)C[C@@H]1C | · | · | · | -0.3 | ·
S=C(NN=Cc1ccccn1)N(Cc1ccccn1)Cc1ccccn1 | -0.3 | 82.4* | · | -26.8 | ·
CCCNC(=O)N1C[C@@H](C)[C@@H](OC)CN(C)C(=O)c2ccc(NC(=O)C3CCC3)cc2OC[C@H]1C | · | · | · | 4.2 | ·
COc1ccc(C2=NOC(C(=O)NCc3ccco3)C2)cc1 (stereo not given) | 1.6 | -17.1 | -30.8 | 0.7 | 41.3
O=C(Nc1ccc2c(c1)OCCO2)c1ccc(CN2CCOCC2)cc1 | 3.3 | -33.2 | -27.7 | 55.8* | -62.8
O=S(=O)(N[C@@H]1CC[C@H](CCn2cc(-c3ccccn3)nn2)O[C@H]1CO)c1cccc(F)c1 | · | · | · | 2.5 | ·
Cc1cccc(-c2nc(C#N)c(NC3CCCCC3)o2)c1 | 1.0 | -66.5 | -101.5 | 61.5* | -71.9
CCC1(C)Cc2c(sc3nc(SC)n(Cc4ccccc4)c(=O)c23)CO1 (stereo not given) | -0.1 | -19.9 | -40.4 | 59.3* | -41.4
SMILES | SMARCA2 act | Gli-Sufu antag | 697 NFkB inh | esBAF inh | Jurkat NFkB inh
COc1ccc(-c2ccc(C(=O)NCc3cccs3)c3occc23)c(C)c1 | 0.9 | · | · | 72.0* | ·
Clc1cc(Br)ccc1OCCN1CCOCC1 | -1.0 | -4.9 | 1.5 | · | -3.7
CCN(CC)C(=O)Cn1cc(C(=O)C(=O)Nc2ccc3c(c2)OCCO3)c2ccccc21 | 2.4 | -61.1 | -99.8 | 60.4* | -7.3
COc1ccccc1-c1coc2cc(O)cc(O)c2c1=O | -1.9 | 24.5 | 9.4 | 46.4* | -24.1
Cc1ccc2c(Cl)c(C(=O)Nc3cc(C)on3)sc2c1 | 2.9 | -81.0 | 8.1 | 60.3* | -64.5
CC1=CC(=C2N=C(c3ccccc3)OC2=O)C=C(C)O1 | -2.5 | -52.8 | -34.3 | 64.0* | -64.1
O=C1C(Cl)=C(Nc2ccccc2)C(=O)c2ccccc21 | -3.5 | 6.3 | · | · | ·
Cc1noc(C)c1S(=O)(=O)Nc1ccc2c(c1)C(=O)N([C@H](C)CO)C[C@@H](C)[C@@H](CN(C)C(=O)Nc1ccc3c(c1)OCO3)OCCCC[C@@H](C)O2 | · | · | · | 5.9 | ·
Cc1ccc(SCCNC(=S)Nc2ccc(C)c(C)c2)cc1 | -2.8 | -0.9 | 15.6 | 0.0 | 6.2
C=CCOc1ccc2c(OC)c3ccoc3nc2c1OC | -0.2 | -38.8 | -43.6 | 48.2* | -42.2
Cc1ccccc1-c1cnc2c(c1)C(=O)N([C@@H](C)CO)C[C@@H](C)[C@H](CN(C)C(=O)c1cccnc1)O2 | · | · | · | -0.3 | ·
CCCNC(=O)N(C)C[C@H]1Oc2ncc(C#Cc3ccncc3)cc2C(=O)N([C@@H](C)CO)C[C@H]1C | · | · | · | 0.4 | ·
C[C@@H]1CN([C@H](C)CO)C(=O)c2cc(NC(=O)CCCN(C)C)ccc2O[C@H]1CN(C)S(C)(=O)=O | · | · | · | -3.6 | ·
CN(C)S(=O)(=O)c1cccc(-c2cn3cc(Cl)ccc3n2)c1 | · | -16.7 | -20.3 | 45.1* | -34.3
Cc1cccc(NC(=S)NNC(=O)c2csc(C(C)C)c2)c1 | -0.5 | -92.3 | -67.6 | 5.7 | -83.0
C[C@H](CO)N1C[C@H](C)[C@H](CN(C)C(=O)C2CC2)Oc2cc(C#CCN(C)C)ccc2S1(=O)=O | · | · | · | 2.4 | ·
COCC(=O)N(C)C[C@H]1Oc2cc(C#Cc3cccnc3)ccc2S(=O)(=O)N([C@H](C)CO)C[C@@H]1C | · | · | · | -4.6 | ·
COc1ccc(NC(=O)N2C[C@@H](O)COC[C@H]3O[C@@H](CC(=O)N4CCN(C)CC4)CC[C@@H]32)cc1 | · | · | · | -0.5 | ·
N=c1c(C(=O)NCC2CCCO2)cc2c(=O)n3ccccc3nc2n1C1CCCC1 (stereo not given) | 1.1 | 19.9 | -10.7 | -0.7 | 6.0
COc1ccccc1OCCNc1nc2c(c(=O)n(C)c(=O)n2C)n1C | -2.2 | 7.7 | -15.5 | · | 3.9
CC(=O)Nc1cnc(-c2cc(C)c(O)c(C)c2)cn1 | -1.7 | · | · | 71.5* | ·
O=C(c1cccs1)c1coc2ccc(O)cc12 | 6.8 | 8.1 | -34.9 | 67.3* | -61.5
CN(C)c1ccc(-c2csc(C(C)(O)c3ccccc3)n2)cc1 (stereo not given) | 1.2 | · | · | 56.1* | ·
COc1ccc(NC(=S)N/C(=N/S(=O)(=O)c2ccc(C)cc2)c2ccccc2)cc1 | 3.5 | -21.9 | -65.1 | 58.8* | -29.2
COC(=O)N1CCc2c(sc(NC(=O)C3COc4ccccc4O3)c2C(N)=O)C1 (stereo not given) | 4.5 | -26.2 | -29.5 | 49.9* | -57.6
CC(C)C#Cc1cnc2c(c1)C(=O)N([C@H](C)CO)C[C@@H](C)[C@H](CN(C)C(=O)c1cccnc1)O2 | · | · | · | 7.3 | ·
